# Test results from PubChem BioAssay (EPA / NIEHS).
# Calls of active or inactive are those of the source. How the source made its calls: active means hit-call score of the fitted dose curve at least 0.9, where 1 is the maximum; inactive means score below 0.9.
# Assays:
# Conditions in all cases: mRNA level, 48 h; actives raise or lower the signal
# [1] = read-out: Broad substrate specificity ATP-binding cassette transporter ABCG2 (Homo sapiens) (UniProt Q9UNQ0); assay: LTEA_HepaRG_ABCG2: Life Technologies and Expression Analysis (LTEA) Assay for ABC Transporter (ABCG2) using HepaRG (AID 2283465)
# Outline: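 Differentiated HepaRG cells in serum-free induction medium were exposed for 48 h, in duplicate, to eight half-log concentrations up to 100 uM in 0.5% DMSO. ABCG2 mRNA was measured by TaqMan qRT-PCR, normalized to ACTB, GAPDH and POLR2A, and fitted bidirectionally versus DMSO.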
# [2] = read-out: ATP-citrate lyase (ACLY), ACLY (gene 47); assay: LTEA_HepaRG_ACLY: Life Technologies and Expression Analysis (LTEA) Assay for ATP-citrate lyase (ACLY) using HepaRG (AID 2283466)
# Outline: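 Differentiated human HepaRG cells in serum-free induction medium exposed 48 h, in duplicate, to eight half-log concentrations from 100 uM top in 0.5% DMSO; ACLY mRNA measured by qRT-PCR, normalized to ACTB, GAPDH, POLR2A, fitted bidirectionally versus DMSO.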
# [3] = read-out: Peroxisomal acyl-coenzyme A oxidase 1 (ACOX1) gene, ACOX1 (gene 51); assay: LTEA_HepaRG_ACOX1: Life Technologies and Expression Analysis (LTEA) Assay for Peroxisomal acyl-coenzyme A oxidase 1 (ACOX1) gene using HepaRG (AID 2283467)
# Outline: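 Differentiated human HepaRG cells were exposed in duplicate for 48 h in serum-free induction medium to eight half-log concentrations up to 100 uM in 0.5% DMSO. ACOX1 mRNA was then quantified by TaqMan qRT-PCR, normalized to ACTB, GAPDH and POLR2A.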
# [4] = read-out: Alkaline Phosphatase, Placental (ALPP) gene, ALPP (gene 250); assay: LTEA_HepaRG_ALPP: Life Technologies and Expression Analysis (LTEA) Assay for Alkaline Phosphatase, Placental (ALPP) gene using HepaRG (AID 2283468)
# Outline: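 HepaRG cells plated 48 h, then exposed in duplicate for 48 h in serum-free induction medium to 8-point half-log series from 100 uM in 0.5% DMSO. ALPP mRNA by TaqMan qRT-PCR, normalized to ACTB/GAPDH/POLR2A; bidirectional fit versus DMSO.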
# [5] = read-out: Bcl-2 (BAD) gene, BAD (gene 572); assay: LTEA_HepaRG_BAD: Life Technologies and Expression Analysis (LTEA) Assay for Bcl-2 (BAD) gene using HepaRG (AID 2283469)
# Outline: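 Differentiated human HepaRG cells in serum-free induction medium were exposed in duplicate for 48 h to eight concentrations (top 100 uM, half-log steps, 0.5% DMSO). BAD mRNA was quantified by qRT-PCR normalised to ACTB, GAPDH and POLR2A, with bidirectional fitting versus DMSO.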
# [6] = read-out: Bcl-2 (BAX) gene, BAX (gene 581); assay: LTEA_HepaRG_BAX: Life Technologies and Expression Analysis (LTEA) Assay for Bcl-2 (BAX) gene using HepaRG (AID 2283470)
# Outline: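 Differentiated HepaRG cells exposed 48 h in serum-free induction medium, eight half-log concentrations from 100 uM, in duplicate, 0.5% DMSO vehicle. BAX mRNA by TaqMan qRT-PCR, normalised to ACTB, GAPDH and POLR2A.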
# [7] = read-out: adenosine kinase (ADK) gene, ADK (gene 132); assay: LTEA_HepaRG_ADK: Life Technologies and Expression Analysis (LTEA) Assay for adenosine kinase (ADK) gene using HepaRG (AID 2283471)
# Outline: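 Read-out is ADK transcript level measured by qRT-PCR and normalised to three housekeeping genes. Cells are human HepaRG, dosed for 48 h at up to 100 uM in 0.5% DMSO. Gain or loss of signal is fitted against DMSO controls.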
# [8] = read-out: Alpha-fetoprotein (AFP) gene, AFP (gene 174); assay: LTEA_HepaRG_AFP: Life Technologies and Expression Analysis (LTEA) Assay for Alpha-fetoprotein (AFP) gene using HepaRG (AID 2283472)
# Outline: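 Differentiated human HepaRG cells exposed 48 h in serum-free induction medium, 8-point half-log series from 100 uM in 0.5% DMSO, duplicate. AFP mRNA by qRT-PCR, normalized to ACTB, GAPDH, POLR2A; bidirectional fit vs DMSO.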
# [9] = read-out: BCL2L11 (gene 10018); assay: LTEA_HepaRG_BCL2L11: Life Technologies and Expression Analysis (LTEA) Assay for Bcl-2 (BCL2L11) gene using HepaRG (AID 2283473)
# Outline: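 Differentiated human HepaRG cells were exposed 48 h in serum-free induction medium to eight half-log concentrations up to 100 uM in 0.5% DMSO, in duplicate. BCL2L11 mRNA was quantified by TaqMan qRT-PCR, normalized to ACTB, GAPDH and POLR2A; induction or repression fitted versus DMSO.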
# [10] = read-out: Apolipoprotein A-V (APOA5) gene, APOA5 (gene 116519); assay: LTEA_HepaRG_APOA5: Life Technologies and Expression Analysis (LTEA) Assay for Apolipoprotein A-V (APOA5) gene using HepaRG (AID 2283474)
# Outline: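 Differentiated HepaRG cells in serum-free induction medium, exposed 48 h in duplicate to eight half-log concentrations topping at 100 uM (0.5% DMSO). APOA5 mRNA by Fluidigm TaqMan qRT-PCR, normalized to ACTB, GAPDH and POLR2A; bidirectional fit versus DMSO.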
# [11] = read-out: Apoptosis regulator Bcl-2 (Homo sapiens) (UniProt P10415); assay: LTEA_HepaRG_BCL2: Life Technologies and Expression Analysis (LTEA) Assay for Bcl-2 gene using HepaRG (AID 2283475)
# Outline: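 Differentiated human HepaRG cells in serum-free induction medium exposed 48 h, in duplicate, to 8-point half-log series from 100 uM in 0.5% DMSO. BCL2 mRNA by qRT-PCR (TaqMan/Fluidigm), normalized to ACTB, GAPDH, POLR2A; bidirectional fit against DMSO.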
# [12] = read-out: Bcl-2 (BID) gene, BID (gene 637); assay: LTEA_HepaRG_BID: Life Technologies and Expression Analysis (LTEA) Assay for Bcl-2 (BID) gene using HepaRG (AID 2283476)
# Outline: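 Gene expression by qRT-PCR in HepaRG cells after 48 h exposure, duplicate wells, eight half-log concentrations topping at 100 uM in 0.5% DMSO. Normalized to ACTB, GAPDH, POLR2A; bidirectional fitting relative to DMSO.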
# [13] = read-out: Caspase-3 (Homo sapiens) (UniProt P42574); assay: LTEA_HepaRG_CASP3: Life Technologies and Expression Analysis (LTEA) Assay for cysteine-aspartic acid protease (CASP3) using HepaRG (AID 2283477)
# Outline: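 Differentiated HepaRG cells, plated 48 h, were treated in duplicate in serum-free induction medium for 48 h with eight half-log concentrations up to 100 uM in 0.5% DMSO. CASP3 mRNA measured by qRT-PCR, normalized to ACTB, GAPDH, POLR2A.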
# [14] = read-out: Cytochrome P450 (CYP24A1), CYP24A1 (gene 1591); assay: LTEA_HepaRG_CYP24A1: Life Technologies and Expression Analysis (LTEA) Assay for Cytochrome P450 (CYP24A1) using HepaRG (AID 2283478)
# Outline: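 HepaRG cells plated 48 h, then exposed in duplicate in serum-free induction medium for 48 h to 8-point half-log series from 100 uM in 0.5% DMSO. CYP24A1 mRNA by Fluidigm qRT-PCR, normalized to ACTB, GAPDH, POLR2A; bidirectional fit versus DMSO.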
# [15] = read-out: cysteine-aspartic acid protease (CASP8), CASP8 (gene 841); assay: LTEA_HepaRG_CASP8: Life Technologies and Expression Analysis (LTEA) Assay for cysteine-aspartic acid protease (CASP8) using HepaRG (AID 2283480)
# Outline: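 Differentiated human HepaRG cells, plated 48 h then switched to serum-free induction medium, were exposed in duplicate for 48 h to 8 half-log concentrations up to 100 uM in 0.5% DMSO. CASP8 mRNA was quantified by qRT-PCR, normalized to ACTB/GAPDH/POLR2A.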
# [16] = read-out: Cytochrome P450 (CYP2B6), CYP2B6 (gene 1555); assay: LTEA_HepaRG_CYP2B6: Life Technologies and Expression Analysis (LTEA) Assay for Cytochrome P450 (CYP2B6) using HepaRG (AID 2283481)
# Outline: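 Differentiated human HepaRG cells in serum-free induction medium, dosed in duplicate for 48 h over 8 half-log concentrations topping at 100 uM (0.5% DMSO). CYP2B6 mRNA measured by TaqMan qRT-PCR, normalized to ACTB, GAPDH, POLR2A; bidirectional fit versus DMSO.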
# [17] = read-out: Cytochrome P450 2C19 (Homo sapiens) (UniProt P33261); assay: LTEA_HepaRG_CYP2C19: Life Technologies and Expression Analysis (LTEA) Assay for CYP2C19 using HepaRG (AID 2283482)
# Outline: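 Differentiated HepaRG cells in serum-free induction medium exposed 48 h in duplicate, 8 concentrations from 100 uM by half-log steps in 0.5% DMSO. CYP2C19 mRNA measured by TaqMan qRT-PCR, normalized to ACTB, GAPDH, POLR2A. Bidirectional fit versus DMSO.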
# [18] = read-out: CYP2C8 (gene 1558); assay: LTEA_HepaRG_CYP2C8: Life Technologies and Expression Analysis (LTEA) Assay for CYP2C8 using HepaRG (AID 2283483)
# Outline: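 Differentiated human HepaRG cells were exposed for 48 h in serum-free induction medium to eight half-log concentrations up to 100 uM in 0.5% DMSO, in duplicate. CYP2C8 mRNA was measured by TaqMan qRT-PCR, normalized to ACTB, GAPDH and POLR2A, and fitted bidirectionally against DMSO.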
# [19] = read-out: Cytochrome P450 (CYP1A2), CYP1A2 (gene 1544); assay: LTEA_HepaRG_CYP1A2: Life Technologies and Expression Analysis (LTEA) Assay for Cytochrome P450 (CYP1A2) using HepaRG (AID 2283479)
# Outline: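 Differentiated human HepaRG cells in serum-free induction medium exposed 48 hours in duplicate to 8 half-log concentrations from 100 uM, 0.5% DMSO. CYP1A2 mRNA quantified by qRT-PCR, normalized to ACTB, GAPDH and POLR2A; bidirectional fitting versus DMSO.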
# Broad substrate specificity ATP-binding cassette transporter ABCG2 (Homo sapiens), sequence (Q9UNQ0 whole entry, looked up): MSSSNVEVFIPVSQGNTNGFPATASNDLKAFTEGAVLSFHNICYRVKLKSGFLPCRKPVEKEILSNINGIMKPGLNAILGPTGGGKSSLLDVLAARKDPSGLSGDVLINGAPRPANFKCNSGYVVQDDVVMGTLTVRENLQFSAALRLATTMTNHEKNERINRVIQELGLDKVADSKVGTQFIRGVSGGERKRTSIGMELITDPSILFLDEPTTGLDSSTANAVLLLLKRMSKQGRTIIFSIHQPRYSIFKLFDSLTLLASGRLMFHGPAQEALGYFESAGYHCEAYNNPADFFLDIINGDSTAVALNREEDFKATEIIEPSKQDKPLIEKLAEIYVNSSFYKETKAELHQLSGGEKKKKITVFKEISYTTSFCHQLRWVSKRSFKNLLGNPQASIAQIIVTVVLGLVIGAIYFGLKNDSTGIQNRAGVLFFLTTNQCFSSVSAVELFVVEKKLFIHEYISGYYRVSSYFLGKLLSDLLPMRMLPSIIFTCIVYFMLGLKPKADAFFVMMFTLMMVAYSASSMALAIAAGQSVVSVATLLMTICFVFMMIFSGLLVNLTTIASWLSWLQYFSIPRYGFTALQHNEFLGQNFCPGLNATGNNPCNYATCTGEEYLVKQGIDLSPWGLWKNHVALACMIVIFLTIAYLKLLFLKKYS
# Apoptosis regulator Bcl-2 (Homo sapiens), sequence (P10415 whole entry, looked up): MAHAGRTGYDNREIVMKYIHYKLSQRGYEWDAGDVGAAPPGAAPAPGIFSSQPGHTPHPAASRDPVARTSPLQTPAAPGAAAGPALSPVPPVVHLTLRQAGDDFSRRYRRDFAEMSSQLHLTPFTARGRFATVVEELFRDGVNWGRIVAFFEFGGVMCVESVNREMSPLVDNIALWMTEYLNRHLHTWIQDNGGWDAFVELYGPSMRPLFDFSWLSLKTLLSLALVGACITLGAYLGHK
# Caspase-3 (Homo sapiens), sequence (P42574 whole entry, looked up): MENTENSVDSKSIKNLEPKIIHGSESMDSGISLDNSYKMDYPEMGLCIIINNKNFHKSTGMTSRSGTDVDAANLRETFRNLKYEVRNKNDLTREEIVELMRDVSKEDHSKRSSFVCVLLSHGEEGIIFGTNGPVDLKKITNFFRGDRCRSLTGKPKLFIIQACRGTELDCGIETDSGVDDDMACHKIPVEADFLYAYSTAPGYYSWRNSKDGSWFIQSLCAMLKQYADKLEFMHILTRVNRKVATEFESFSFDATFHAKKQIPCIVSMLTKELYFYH
# Cytochrome P450 2C19 (Homo sapiens), sequence (P33261 whole entry, looked up): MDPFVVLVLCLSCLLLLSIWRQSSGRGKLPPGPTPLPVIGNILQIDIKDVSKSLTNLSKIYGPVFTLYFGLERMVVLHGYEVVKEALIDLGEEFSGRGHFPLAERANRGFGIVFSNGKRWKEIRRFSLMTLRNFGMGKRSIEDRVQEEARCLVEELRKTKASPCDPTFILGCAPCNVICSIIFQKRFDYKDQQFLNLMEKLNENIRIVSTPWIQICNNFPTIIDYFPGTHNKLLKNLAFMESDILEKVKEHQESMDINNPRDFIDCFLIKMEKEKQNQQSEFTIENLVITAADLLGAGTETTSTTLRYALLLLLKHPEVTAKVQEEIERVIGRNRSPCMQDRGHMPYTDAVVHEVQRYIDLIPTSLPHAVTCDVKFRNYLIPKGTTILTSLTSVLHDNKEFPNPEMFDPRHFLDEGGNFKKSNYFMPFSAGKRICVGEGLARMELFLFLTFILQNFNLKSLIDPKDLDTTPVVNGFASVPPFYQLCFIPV
smiles,measurement,setting,value
OCCO,outcome,[1],inactive
same,outcome,[2],inactive
same,outcome,[3],inactive
same,outcome,[4],inactive
same,outcome,[5],inactive
same,outcome,[6],inactive
same,outcome,[7],inactive
same,outcome,[8],inactive
same,outcome,[9],inactive
same,outcome,[10],inactive
same,outcome,[11],inactive
same,outcome,[12],inactive
same,AC50,[13],9.97 µM (active)
same,outcome,[14],inactive
same,outcome,[15],inactive
same,outcome,[16],inactive
same,outcome,[17],inactive
same,outcome,[18],inactive
O=CCCCC=O,outcome,[1],inactive
same,outcome,[2],inactive
same,outcome,[3],inactive
same,outcome,[5],inactive
same,outcome,[6],inactive
same,outcome,[7],inactive
same,outcome,[8],inactive
same,outcome,[9],inactive
same,outcome,[10],inactive
same,outcome,[11],inactive
same,outcome,[13],inactive
same,outcome,[14],inactive
same,outcome,[19],inactive
same,outcome,[15],inactive
same,outcome,[16],inactive
same,outcome,[17],inactive
same,outcome,[18],inactive
OC12N=C(c3ccccc3)SC1Cc1cc(Cl)ccc12 (stereo unspecified),AC50,[1],16.7 µM (active)
same,AC50,[2],0.377 µM (active)
same,AC50,[3],21.1 µM (active)
same,AC50,[4],35.7 µM (active)
same,outcome,[5],inactive
same,outcome,[6],inactive
same,outcome,[7],inactive
same,AC50,[8],36.4 µM (active)
same,AC50,[9],2.86 µM (active)
same,AC50,[10],25.2 µM (active)
same,AC50,[11],20.3 µM (active)
same,outcome,[13],inactive
same,outcome,[14],inactive
same,outcome,[15],inactive
same,AC50,[16],11.6 µM (active)
same,AC50,[17],80.4 µM (active)
same,AC50,[18],39.6 µM (active)
CC[C@@H]1C[C@H](N(Cc2cc(C(F)(F)F)cc(C(F)(F)F)c2)C(C)=O)c2cc(C(F)(F)F)ccc2N1C(=O)OC(C)C,outcome,[1],inactive
same,outcome,[2],inactive
same,outcome,[3],inactive
same,outcome,[4],inactive
same,outcome,[5],inactive
same,outcome,[6],inactive
same,outcome,[7],inactive
same,outcome,[8],inactive
same,outcome,[9],inactive
same,outcome,[10],inactive
same,outcome,[11],inactive
same,outcome,[12],inactive
same,outcome,[13],inactive
same,outcome,[14],inactive
same,outcome,[15],inactive
same,AC50,[16],0.735 µM (active)
same,AC50,[17],0.507 µM (active)
same,AC50,[18],0.814 µM (active)
O=c1[nH]sc2ccccc12,outcome,[1],inactive
same,outcome,[2],inactive
same,outcome,[3],inactive
same,outcome,[4],inactive
same,outcome,[5],inactive
same,outcome,[6],inactive
same,outcome,[7],inactive
same,outcome,[8],inactive
same,outcome,[9],inactive
same,outcome,[10],inactive
same,outcome,[11],inactive
same,outcome,[12],inactive
same,outcome,[13],inactive
same,outcome,[14],inactive
same,outcome,[15],inactive
same,outcome,[16],inactive
same,outcome,[17],inactive
same,outcome,[18],inactive
CCCCCCCCN(C)CCCCCCCC,outcome,[1],inactive
same,outcome,[2],inactive
same,outcome,[3],inactive
same,outcome,[4],inactive
same,outcome,[5],inactive
same,outcome,[6],inactive
same,outcome,[7],inactive
same,outcome,[8],inactive
same,outcome,[9],inactive
same,outcome,[10],inactive
same,outcome,[11],inactive
same,outcome,[12],inactive
same,outcome,[13],inactive
same,outcome,[19],inactive
same,outcome,[15],inactive
same,outcome,[16],inactive
same,outcome,[17],inactive
same,outcome,[18],inactive
